# Measurements: article PMC7862700, “An all-to-all approach to the identification of sequence-specific readers for epigenetic DNA modifications on cytosine”
# What was measured:
# Assay in all cases: DAPPL (digital affinity profiling via proximity ligation, sequencing); 10 mM Tris-HCl pH 7.5, 50 mM NaCl, 1 mM DTT, 4% glycerol, room temperature, 30 min; GST-TFs on glutathione beads, 16-mer random dsDNA library, 0.1% formaldehyde crosslink after washing; high values mean tight binding
# FEV = target: T1, FEV (Homo sapiens, UniProt Q99581 1-238); conditions: protein: recombinant; tags: N-terminal GST; dsDNA, one strand shown
# T1 sequence: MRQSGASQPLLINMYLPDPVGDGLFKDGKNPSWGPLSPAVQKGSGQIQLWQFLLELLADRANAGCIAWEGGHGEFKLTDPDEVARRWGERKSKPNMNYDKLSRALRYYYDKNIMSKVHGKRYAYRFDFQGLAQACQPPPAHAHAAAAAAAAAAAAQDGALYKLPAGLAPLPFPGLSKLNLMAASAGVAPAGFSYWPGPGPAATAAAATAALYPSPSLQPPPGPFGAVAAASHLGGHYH
# Summary of the method: (§1)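 Yeast served to express human transcription factors as GST fusions, which were then captured on glutathione beads and labelled with DNA barcodes. Pooled with a tag-only sample, they were incubated with 200 nmole of a 16-mer random double-stranded DNA library for 30 min at room temperature in Tris/NaCl/DTT/glycerol buffer, washed, crosslinked with 0.1% formaldehyde, ligated by proximity, amplified by PCR and sequenced. Dividing each hexamer's read frequency for a factor by its frequency for the tag-only sample gives the binding signal.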
# ETV5 = ETV5 (Homo sapiens, UniProt P41161 1-510); conditions: protein: recombinant; tags: N-terminal GST; dsDNA, one strand shown
# Chain of ETV5 (P41161 whole entry): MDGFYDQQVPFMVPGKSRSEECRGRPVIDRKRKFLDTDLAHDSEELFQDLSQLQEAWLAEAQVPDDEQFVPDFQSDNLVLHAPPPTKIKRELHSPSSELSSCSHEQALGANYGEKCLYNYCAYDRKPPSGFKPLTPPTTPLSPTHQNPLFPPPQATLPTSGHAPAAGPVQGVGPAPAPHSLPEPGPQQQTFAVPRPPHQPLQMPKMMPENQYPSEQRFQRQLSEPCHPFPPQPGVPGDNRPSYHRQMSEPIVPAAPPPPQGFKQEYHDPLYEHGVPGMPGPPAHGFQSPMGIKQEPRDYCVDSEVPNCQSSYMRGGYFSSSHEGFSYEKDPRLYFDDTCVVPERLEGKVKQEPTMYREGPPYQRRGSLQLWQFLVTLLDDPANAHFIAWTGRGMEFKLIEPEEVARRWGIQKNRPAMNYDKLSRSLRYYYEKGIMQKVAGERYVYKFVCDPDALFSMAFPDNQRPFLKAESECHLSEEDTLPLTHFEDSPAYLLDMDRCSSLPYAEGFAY
# Summary of the method: as §1
# HSF1 = HSF1 (Homo sapiens, UniProt Q00613 1-529); conditions: protein: recombinant; tags: N-terminal GST; chain copies: 3; dsDNA, one strand shown
# Chain of HSF1 (Q00613 whole entry): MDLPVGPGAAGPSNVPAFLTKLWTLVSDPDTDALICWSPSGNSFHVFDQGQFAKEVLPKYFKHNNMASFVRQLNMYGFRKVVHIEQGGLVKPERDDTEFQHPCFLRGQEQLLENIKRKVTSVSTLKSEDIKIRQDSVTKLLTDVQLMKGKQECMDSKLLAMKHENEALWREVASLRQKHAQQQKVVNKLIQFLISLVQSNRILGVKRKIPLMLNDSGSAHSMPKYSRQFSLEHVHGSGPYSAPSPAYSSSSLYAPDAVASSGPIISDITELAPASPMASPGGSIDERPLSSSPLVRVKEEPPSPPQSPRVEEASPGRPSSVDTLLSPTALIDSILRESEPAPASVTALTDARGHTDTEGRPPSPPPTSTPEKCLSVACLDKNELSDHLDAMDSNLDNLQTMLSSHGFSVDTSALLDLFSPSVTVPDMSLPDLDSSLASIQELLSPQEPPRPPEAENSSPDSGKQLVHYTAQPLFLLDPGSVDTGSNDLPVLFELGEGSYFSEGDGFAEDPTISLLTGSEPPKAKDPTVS
# Summary of the method: as §1
# SPIC = target: T2, SPIC (Homo sapiens, UniProt Q8N5J4 1-248); conditions: protein: recombinant; tags: N-terminal GST; dsDNA, one strand shown
# T2 sequence: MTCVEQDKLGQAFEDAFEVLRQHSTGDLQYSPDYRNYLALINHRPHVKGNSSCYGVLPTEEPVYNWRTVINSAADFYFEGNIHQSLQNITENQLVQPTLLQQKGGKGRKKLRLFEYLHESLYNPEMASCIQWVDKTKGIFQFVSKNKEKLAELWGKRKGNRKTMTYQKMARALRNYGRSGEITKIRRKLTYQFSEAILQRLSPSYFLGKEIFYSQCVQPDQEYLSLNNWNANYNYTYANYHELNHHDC
# Summary of the method: as §1
# ELF4 = ELF4 (Homo sapiens, UniProt Q99607 1-663); conditions: protein: recombinant; tags: N-terminal GST; dsDNA, one strand shown
# Chain of ELF4 (Q99607 whole entry): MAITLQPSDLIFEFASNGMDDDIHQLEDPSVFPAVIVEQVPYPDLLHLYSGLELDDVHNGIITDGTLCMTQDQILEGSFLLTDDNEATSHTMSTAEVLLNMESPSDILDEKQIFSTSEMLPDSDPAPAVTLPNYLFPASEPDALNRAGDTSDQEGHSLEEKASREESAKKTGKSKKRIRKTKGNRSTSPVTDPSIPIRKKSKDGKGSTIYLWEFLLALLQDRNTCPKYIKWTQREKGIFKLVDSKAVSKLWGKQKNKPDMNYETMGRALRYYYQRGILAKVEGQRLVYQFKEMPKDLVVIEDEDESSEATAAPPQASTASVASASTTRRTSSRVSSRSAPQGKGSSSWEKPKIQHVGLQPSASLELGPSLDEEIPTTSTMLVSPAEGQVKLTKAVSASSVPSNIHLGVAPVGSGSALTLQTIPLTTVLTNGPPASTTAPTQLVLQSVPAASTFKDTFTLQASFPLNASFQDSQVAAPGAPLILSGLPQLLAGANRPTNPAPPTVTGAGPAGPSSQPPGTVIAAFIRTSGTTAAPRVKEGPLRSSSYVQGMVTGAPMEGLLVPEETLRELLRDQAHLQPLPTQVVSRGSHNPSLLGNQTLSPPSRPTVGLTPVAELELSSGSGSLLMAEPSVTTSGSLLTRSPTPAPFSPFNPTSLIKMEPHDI
# Summary of the method: as §1
# ELK4 = target: T3, ELK4 (Homo sapiens, UniProt P28324-2 1-405); conditions: protein: recombinant; tags: N-terminal GST; dsDNA, one strand shown
# T3 sequence: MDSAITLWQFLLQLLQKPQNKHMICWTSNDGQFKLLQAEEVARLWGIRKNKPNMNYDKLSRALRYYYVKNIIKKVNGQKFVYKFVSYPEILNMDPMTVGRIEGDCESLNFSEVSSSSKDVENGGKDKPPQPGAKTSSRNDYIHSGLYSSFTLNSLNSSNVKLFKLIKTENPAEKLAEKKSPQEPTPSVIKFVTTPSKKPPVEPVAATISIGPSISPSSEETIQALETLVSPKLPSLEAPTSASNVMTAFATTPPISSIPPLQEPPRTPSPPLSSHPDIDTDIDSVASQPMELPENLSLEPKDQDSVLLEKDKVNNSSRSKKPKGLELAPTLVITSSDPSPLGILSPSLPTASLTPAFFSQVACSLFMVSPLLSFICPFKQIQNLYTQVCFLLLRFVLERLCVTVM
# Summary of the method: as §1
# ETV2 = target: T4, ETV2 (Homo sapiens, UniProt O00321 1-342); conditions: protein: recombinant; tags: N-terminal GST; dsDNA, one strand shown
# T4 sequence: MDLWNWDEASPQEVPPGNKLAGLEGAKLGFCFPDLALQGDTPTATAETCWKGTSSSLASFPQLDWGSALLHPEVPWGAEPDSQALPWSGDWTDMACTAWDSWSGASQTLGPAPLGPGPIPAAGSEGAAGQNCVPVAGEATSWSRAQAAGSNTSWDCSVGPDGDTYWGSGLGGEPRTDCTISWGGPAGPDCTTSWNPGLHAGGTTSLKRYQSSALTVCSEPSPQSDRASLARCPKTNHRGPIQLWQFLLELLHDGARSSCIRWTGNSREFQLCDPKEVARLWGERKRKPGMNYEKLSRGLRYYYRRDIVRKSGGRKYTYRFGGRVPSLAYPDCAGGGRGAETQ
# Summary of the method: as §1
# ELF3 = target: T5, ELF3 (Homo sapiens, UniProt P78545 1-371); conditions: protein: recombinant; tags: N-terminal GST; dsDNA, one strand shown
# T5 sequence: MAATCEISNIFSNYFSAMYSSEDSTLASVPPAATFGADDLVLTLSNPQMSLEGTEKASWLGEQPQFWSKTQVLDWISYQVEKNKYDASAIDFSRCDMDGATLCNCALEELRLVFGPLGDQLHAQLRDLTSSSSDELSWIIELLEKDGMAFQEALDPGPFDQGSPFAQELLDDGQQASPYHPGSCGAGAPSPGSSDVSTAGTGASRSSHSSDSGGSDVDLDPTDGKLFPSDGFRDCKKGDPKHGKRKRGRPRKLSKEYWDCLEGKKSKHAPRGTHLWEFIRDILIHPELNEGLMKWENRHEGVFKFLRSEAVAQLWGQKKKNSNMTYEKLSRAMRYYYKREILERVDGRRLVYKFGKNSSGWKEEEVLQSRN
# Summary of the method: as §1
# CRX = CRX (Homo sapiens, UniProt O43186 1-299); conditions: protein: recombinant; tags: N-terminal GST; dsDNA, one strand shown
# Chain of CRX (O43186 whole entry): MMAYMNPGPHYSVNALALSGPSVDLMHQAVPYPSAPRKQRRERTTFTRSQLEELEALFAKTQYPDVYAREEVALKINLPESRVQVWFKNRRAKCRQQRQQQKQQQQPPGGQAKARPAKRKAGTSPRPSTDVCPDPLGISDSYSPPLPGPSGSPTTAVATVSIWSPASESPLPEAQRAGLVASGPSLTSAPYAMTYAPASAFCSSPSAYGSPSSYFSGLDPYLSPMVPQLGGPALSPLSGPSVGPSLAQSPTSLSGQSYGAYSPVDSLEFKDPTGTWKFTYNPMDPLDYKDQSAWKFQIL
# Summary of the method: as §1
# ETV1 = ETV1 (Homo sapiens, UniProt P50549 1-477); conditions: protein: recombinant; tags: N-terminal GST; dsDNA, one strand shown
# Chain of ETV1 (P50549 whole entry): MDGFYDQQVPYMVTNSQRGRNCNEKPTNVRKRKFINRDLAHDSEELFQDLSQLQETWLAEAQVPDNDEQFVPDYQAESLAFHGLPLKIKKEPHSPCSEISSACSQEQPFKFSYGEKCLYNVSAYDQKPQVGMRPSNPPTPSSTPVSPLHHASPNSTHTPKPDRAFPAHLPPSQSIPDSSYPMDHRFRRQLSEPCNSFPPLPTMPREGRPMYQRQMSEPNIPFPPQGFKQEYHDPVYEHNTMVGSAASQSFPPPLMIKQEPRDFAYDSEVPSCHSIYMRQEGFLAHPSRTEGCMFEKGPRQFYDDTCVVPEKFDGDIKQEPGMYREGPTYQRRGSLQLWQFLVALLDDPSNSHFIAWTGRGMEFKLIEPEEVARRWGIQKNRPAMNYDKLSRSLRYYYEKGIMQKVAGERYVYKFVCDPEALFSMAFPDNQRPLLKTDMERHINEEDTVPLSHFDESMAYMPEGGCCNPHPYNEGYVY
# Summary of the method: as §1
# ERF = target: T6, ERF (Homo sapiens, UniProt P50548 1-548); conditions: protein: recombinant; tags: N-terminal GST; dsDNA, one strand shown
# T6 sequence: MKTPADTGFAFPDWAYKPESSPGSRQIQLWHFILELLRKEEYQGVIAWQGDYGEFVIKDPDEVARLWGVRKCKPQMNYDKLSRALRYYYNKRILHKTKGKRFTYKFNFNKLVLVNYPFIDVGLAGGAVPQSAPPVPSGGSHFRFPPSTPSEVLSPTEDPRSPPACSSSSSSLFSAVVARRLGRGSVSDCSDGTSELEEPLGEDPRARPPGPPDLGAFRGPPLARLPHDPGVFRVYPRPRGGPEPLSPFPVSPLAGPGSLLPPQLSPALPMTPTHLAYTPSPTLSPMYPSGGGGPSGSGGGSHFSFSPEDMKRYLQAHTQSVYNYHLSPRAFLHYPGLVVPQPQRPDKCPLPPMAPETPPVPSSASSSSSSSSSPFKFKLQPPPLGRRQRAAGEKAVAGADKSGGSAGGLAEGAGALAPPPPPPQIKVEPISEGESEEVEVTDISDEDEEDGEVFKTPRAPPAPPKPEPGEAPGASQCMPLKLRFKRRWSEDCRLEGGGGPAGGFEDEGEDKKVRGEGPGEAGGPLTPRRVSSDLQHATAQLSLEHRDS
# Summary of the method: as §1
# ETV3L = target: T7, ETV3L (Homo sapiens, UniProt Q6ZN32 1-361); conditions: protein: recombinant; tags: N-terminal GST; dsDNA, one strand shown
# T7 sequence: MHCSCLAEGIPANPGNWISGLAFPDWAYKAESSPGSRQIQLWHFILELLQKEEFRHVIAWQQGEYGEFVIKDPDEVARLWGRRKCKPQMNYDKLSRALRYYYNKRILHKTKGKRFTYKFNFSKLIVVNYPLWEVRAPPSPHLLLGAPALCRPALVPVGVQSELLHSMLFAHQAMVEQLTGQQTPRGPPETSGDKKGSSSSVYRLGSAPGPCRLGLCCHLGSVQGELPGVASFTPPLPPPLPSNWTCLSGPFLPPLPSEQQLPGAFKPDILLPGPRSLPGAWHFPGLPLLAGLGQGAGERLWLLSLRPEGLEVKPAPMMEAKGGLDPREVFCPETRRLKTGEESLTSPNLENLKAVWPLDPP
# Summary of the method: as §1
# ETS2 = target: T8, ETS2 (Homo sapiens, UniProt P15036 1-469); conditions: protein: recombinant; tags: N-terminal GST; dsDNA, one strand shown
# T8 sequence: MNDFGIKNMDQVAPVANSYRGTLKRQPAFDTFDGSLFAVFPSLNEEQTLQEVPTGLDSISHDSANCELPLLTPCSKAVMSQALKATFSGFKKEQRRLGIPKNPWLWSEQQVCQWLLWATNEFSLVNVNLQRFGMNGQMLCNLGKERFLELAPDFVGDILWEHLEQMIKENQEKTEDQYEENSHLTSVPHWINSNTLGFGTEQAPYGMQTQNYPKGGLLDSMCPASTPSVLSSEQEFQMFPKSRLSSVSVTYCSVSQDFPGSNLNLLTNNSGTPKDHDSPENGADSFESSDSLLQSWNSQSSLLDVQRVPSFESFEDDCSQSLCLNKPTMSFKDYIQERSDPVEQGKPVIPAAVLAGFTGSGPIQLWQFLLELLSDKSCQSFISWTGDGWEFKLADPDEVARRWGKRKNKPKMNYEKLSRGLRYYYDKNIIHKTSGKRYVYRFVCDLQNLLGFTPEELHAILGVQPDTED
# Summary of the method: as §1
# SPDEF = target: T9, SPDEF (Homo sapiens, UniProt O95238 1-335); conditions: protein: recombinant; tags: N-terminal GST; dsDNA, one strand shown
# T9 sequence: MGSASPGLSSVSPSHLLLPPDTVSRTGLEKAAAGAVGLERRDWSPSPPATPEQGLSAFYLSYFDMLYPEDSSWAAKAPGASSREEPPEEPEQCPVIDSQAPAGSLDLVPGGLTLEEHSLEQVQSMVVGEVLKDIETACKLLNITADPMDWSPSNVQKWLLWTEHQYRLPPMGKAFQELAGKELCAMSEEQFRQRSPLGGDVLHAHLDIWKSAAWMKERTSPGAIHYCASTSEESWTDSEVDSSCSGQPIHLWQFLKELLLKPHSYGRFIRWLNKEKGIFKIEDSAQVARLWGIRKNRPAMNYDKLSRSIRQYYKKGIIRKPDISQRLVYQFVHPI
# Summary of the method: as §1
# ETV7 = target: T10, ETV7 (Homo sapiens, UniProt Q9Y603 1-341); conditions: protein: recombinant; tags: N-terminal GST; dsDNA, one strand shown
# T10 sequence: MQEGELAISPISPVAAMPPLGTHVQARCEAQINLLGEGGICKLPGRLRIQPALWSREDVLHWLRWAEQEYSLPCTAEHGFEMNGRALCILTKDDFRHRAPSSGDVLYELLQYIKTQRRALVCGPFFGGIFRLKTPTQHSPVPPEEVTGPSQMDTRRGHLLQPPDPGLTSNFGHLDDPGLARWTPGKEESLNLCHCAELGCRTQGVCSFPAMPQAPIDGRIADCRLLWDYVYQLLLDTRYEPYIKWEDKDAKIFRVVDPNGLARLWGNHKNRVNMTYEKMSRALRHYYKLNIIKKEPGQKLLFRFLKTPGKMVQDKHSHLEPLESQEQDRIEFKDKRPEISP
# Summary of the method: as §1
# ELF5 = target: T11, ELF5 (Homo sapiens, UniProt Q9UKW6-2 1-255); conditions: protein: recombinant; tags: N-terminal GST; dsDNA, one strand shown
# T11 sequence: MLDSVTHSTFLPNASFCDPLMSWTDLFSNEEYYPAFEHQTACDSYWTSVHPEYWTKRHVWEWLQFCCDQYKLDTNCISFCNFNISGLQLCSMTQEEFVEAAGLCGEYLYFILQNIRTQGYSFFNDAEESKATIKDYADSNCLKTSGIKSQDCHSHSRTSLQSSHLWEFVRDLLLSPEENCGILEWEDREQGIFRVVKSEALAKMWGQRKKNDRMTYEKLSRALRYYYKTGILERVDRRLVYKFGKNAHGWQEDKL
# Summary of the method: as §1
# ETV3 = target: T12, ETV3 (Homo sapiens, UniProt P41162-2 1-143); conditions: protein: recombinant; tags: N-terminal GST; dsDNA, one strand shown
# T12 sequence: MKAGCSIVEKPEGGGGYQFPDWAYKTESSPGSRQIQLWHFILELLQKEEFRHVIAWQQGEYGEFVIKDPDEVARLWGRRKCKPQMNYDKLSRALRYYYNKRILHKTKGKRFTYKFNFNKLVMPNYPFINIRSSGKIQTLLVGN
# Summary of the method: as §1
# ETV6 = ETV6 (Homo sapiens, UniProt P41212 1-452); conditions: protein: recombinant; tags: N-terminal GST; dsDNA, one strand shown
# Chain of ETV6 (P41212 whole entry): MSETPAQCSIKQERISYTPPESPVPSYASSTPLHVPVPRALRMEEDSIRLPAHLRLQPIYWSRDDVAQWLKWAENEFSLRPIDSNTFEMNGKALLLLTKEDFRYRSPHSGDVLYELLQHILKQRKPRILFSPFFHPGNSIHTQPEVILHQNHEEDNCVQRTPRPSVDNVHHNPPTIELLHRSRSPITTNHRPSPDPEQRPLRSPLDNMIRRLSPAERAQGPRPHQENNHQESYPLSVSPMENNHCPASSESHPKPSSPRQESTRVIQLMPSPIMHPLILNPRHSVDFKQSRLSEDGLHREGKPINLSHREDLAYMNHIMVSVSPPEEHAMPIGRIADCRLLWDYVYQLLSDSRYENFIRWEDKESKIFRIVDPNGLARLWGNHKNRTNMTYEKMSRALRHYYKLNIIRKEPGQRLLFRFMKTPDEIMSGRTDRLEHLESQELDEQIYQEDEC
# Summary of the method: as §1
sequence,measurement,setting,value
TACCCT,binding signal,FEV,"1.29 fold enrichment (6-mer frequency, TF over GST control)"
same,binding signal,ETV5,"1.28 fold enrichment (6-mer frequency, TF over GST control)"
same,binding signal,HSF1,"1.28 fold enrichment (6-mer frequency, TF over GST control)"
same,binding signal,SPIC,"1.38 fold enrichment (6-mer frequency, TF over GST control)"
same,binding signal,ELF4,"1.44 fold enrichment (6-mer frequency, TF over GST control)"
same,binding signal,ELK4,"1.47 fold enrichment (6-mer frequency, TF over GST control)"
same,binding signal,ETV2,"1.35 fold enrichment (6-mer frequency, TF over GST control)"
same,binding signal,ELF3,"1.2 fold enrichment (6-mer frequency, TF over GST control)"
same,binding signal,CRX,"1.45 fold enrichment (6-mer frequency, TF over GST control)"
same,binding signal,ETV1,"1.35 fold enrichment (6-mer frequency, TF over GST control)"
same,binding signal,ERF,"1.28 fold enrichment (6-mer frequency, TF over GST control)"
same,binding signal,ETV3L,"1.18 fold enrichment (6-mer frequency, TF over GST control)"
same,binding signal,ETS2,"1.29 fold enrichment (6-mer frequency, TF over GST control)"
same,binding signal,SPDEF,"1.29 fold enrichment (6-mer frequency, TF over GST control)"
same,binding signal,ETV7,"1.27 fold enrichment (6-mer frequency, TF over GST control)"
same,binding signal,ELF5,"1.26 fold enrichment (6-mer frequency, TF over GST control)"
same,binding signal,ETV3,"1.25 fold enrichment (6-mer frequency, TF over GST control)"
same,binding signal,ETV6,"1.16 fold enrichment (6-mer frequency, TF over GST control)"
